According to ChEMBL document CHEMBL1157539, “Thousands of chemical starting points for antimalarial lead identification” (Nature, 2010):

Tests used:
Format in all cases: functional
[1] = system: Plasmodium falciparum; test: GSK_TCMDC: Inhibition of Plasmodium falciparum 3D7 in whole red blood cells, using parasite LDH activity as an index of growth. Test compounds present at 2uM
[2] = system: Plasmodium falciparum; test: GSK_TCMDC: Inhibition of Plasmodium falciparum Dd2 in whole red blood cells, using parasite LDH activity as an index of growth. Test compounds present at 2uM
[3] = system: HepG2; test: GSK_TCMDC: Percent inhibition of human HepG2 cell line. Test compounds present at 10uM.

NC(=O)c1ccccc1OCC(=O)Nc1cccc(-c2ccc(-c3nc4cc(C(F)(F)F)ccc4[nH]3)cc2)c1
Inhibition [1]: 92% | Inhibition [2]: 17% | Inhibition [3]: 58%

CCc1c[nH]c2c(N3CCCC3=O)cc(C(=O)N[C@@H](Cc3ccccc3)[C@H](O)CNC(C)(C)c3cccc(C(F)(F)F)c3)cc12.O=CO
Inhibition [1]: 98% | Inhibition [2]: 99% | Inhibition [3]: 10%

CC(C)CCn1c(Sc2ccc(C#N)c([N+](=O)[O-])c2)nnc1-c1cccc(Cl)c1
Inhibition [1]: 96% | Inhibition [2]: 82% | Inhibition [3]: 33%

CC(C)CNCc1ccc(-c2ccc(CN(CCCN3CCN(C)CC3)C(=O)CCC3CCCC3)cc2)cc1.O=C(O)C(F)(F)F
Inhibition [1]: 96% | Inhibition [2]: 87% | Inhibition [3]: 50%

O=C(Nc1ccc(C(=O)N(Cc2ccc3c(c2)OCO3)C2CCCC2)cc1)c1cccs1
Inhibition [1]: 97% | Inhibition [2]: 95% | Inhibition [3]: 14%

CN(C)CCNCc1ccc(-c2ccc(-c3nc4cc(F)ccc4[nH]3)cc2)cc1.O=C(O)C(F)(F)F
Inhibition [1]: 100% | Inhibition [2]: 99% | Inhibition [3]: 8%

O=C(/C=C/c1cccc(Cl)c1)N1CCC(C(O)CN2CCC3(CC2)CN(C(=O)/C=C/c2cccc(Cl)c2)c2ccccc23)CC1 (configuration not stated)
Inhibition [1]: 91% | Inhibition [2]: 38% | Inhibition [3]: 34%

CC(CN1CCN(C)CC1)C(=O)Nc1ccc(-c2ccc(-c3nc4cc(F)ccc4[nH]3)cc2)cc1 (configuration not stated)
Inhibition [1]: 100% | Inhibition [2]: 87% | Inhibition [3]: 19%

COc1ccc(C(=O)N2CCC(C(=O)NC(C)c3ccc(-n4ccnc4)cc3)CC2)c2ccccc12 (configuration not stated)
Inhibition [1]: 83% | Inhibition [2]: 79% | Inhibition [3]: 12%
